Shown are actives, neighbours in structure and some others; about 21% of the full set was active somewhere.
CHX counter = counter-screen for Shiga toxin inhibitors: cycloheximide protein synthesis inhibition. hit rate 12% among 300,000. max response, %. cell reporter, cycloheximide protein synthesis inhibition counterscreen; in the data active = max response mostly above about 13%, no sharp cut-off; inactive = mostly below about 14%; note: read at 38.3 µM for the half of the compounds with a filed dose
Shiga inhibitor = inhibitors of Shiga toxin in Vero cells; hit rate 9.2% among 290,000; Vero cells, Shiga toxin protein synthesis inhibition reporter; inhibition, % at 38.7 µM; AID 2315; in the data active = inhibition mostly above about 28%, no sharp cut-off; inactive = mostly below about 43%
HCV inh = HCV inhibition; Potency, µM (series often up to 41.8 µM), hits mostly inhibitors; hit rate 3.4% among 340,000; Huh7.5.1 HCVcc-Cre infection, luciferase reporter, 44 h
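Luciferase read-out (15 sec integration) after a 15 min room-temperature substrate step quantifies HCVcc-Cre infection. Cells, 1,000 per well, had compound added 4 h post-plating, then virus at ~0.5 moi, and were cultured 44 h.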
Pf growth 96h = P. falciparum growth inhibition at 96 hours; P. falciparum luciferase reporter growth, 96 h; Potency, µM (highest dose often 28.7 µM), hits mostly inhibitors; hit rate 6.9% among 320,000; AID 504834
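96 h incubation, 37 C, 5% CO2, of luciferase-reporter P. falciparum-infected RBCs (2% hematocrit, 0.05% parasitemia final) with test compounds; endpoint luminescence.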
Pf growth 48h = inhibits P. falciparum growth in the first generation, 48 h; P. falciparum luciferase growth in erythrocytes, 48 h; Potency, µM (doses to about 28.7 µM), actives largely listed as inhibitors; hit rate 5.9% among 310,000; AID 504832
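Luminescence readout; reporter = integrated firefly luciferase in P. falciparum. RBC culture at 2% hematocrit, 0.1% parasitemia final, 37 C/5% CO2; decreased signal taken as growth inhibition.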
AMA1 RON2 block = disrupts binding of P. falciparum AMA1 to RON2; AlphaScreen AMA1-biotinylated RON2 peptide binding; Potency, µM (top dose mostly 58.2 µM), usual class: inhibitors; hit rate 0.2% among 360,000; note: nearly all actives have a fitted effect of over 45% in size
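AMA1 (3D7) with his tag at 25 nM final met compounds first, then biotinylated RON2 peptide at 25 nM; detection used donor plus acceptor beads, 10 µg/mL apiece, read by AlphaScreen after 30 min at room temperature.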
Large screens that a line does not name were inactive. Unless noted, calls come from the whole dose curve; as a rule, active = well fitted curve in the direction sought with a large enough effect; inconclusive = small, poorly fitted or top-dose-only effect, or another doubt; inactive = no such curve, though single readings can be large; an effect the other way counts as inactive or inconclusive.

CN(C(=O)c1cccc(NC(=O)Cc2ccc([N+](=O)[O-])cc2)c1)C1CCCCC1	HCV inh 3.16µM (no result: CHX counter, Shiga inhibitor, Pf growth 96h, Pf growth 48h)
O=C(Nc1nccs1)c1ccc(S(=O)(=O)NCc2cccs2)cc1	HCV inh 10µM (no result: Pf growth 96h)
COc1ccc(CC(=O)NC(C)C2COc3ccccc3O2)cc1OC (configuration not stated)	none
COc1ccc(N/C=C\C(=O)c2ccc3c(c2)OCO3)cc1OC	CHX counter 67, Shiga inhibitor 24, Pf growth 96h 4.7µM
COc1ccccc1C(=O)Nc1ccc2oc(-c3ccc(F)cc3)nc2c1	HCV inh inconclusive, Pf growth 96h 10µM
COc1cc(OC)cc(C(=O)N(CCCN2C(=O)c3cccc4cccc(c34)C2=O)c2cccc(OC)c2)c1	Pf growth 48h 9.3µM
CCOc1ccc(N(CC(=O)NCC(C)C)S(C)(=O)=O)cc1	none (no result: Pf growth 96h)
CCCN(C(=O)COC(=O)c1nc2nc(C)cc(C)n2n1)C1CCS(=O)(=O)C1 (configuration not stated)	none (no result: CHX counter, Shiga inhibitor)
CCOCCCN(C(=O)CCC(=O)Nc1cc(C)on1)C(C(=O)NC(C)(C)C)c1ccccc1Cl (configuration not stated)	Pf growth 96h inconclusive
CC1CCCN(c2ccc(C(=O)NCc3cccs3)cn2)C1 (configuration not stated)	CHX counter 45, Shiga inhibitor active, HCV inh inconclusive, Pf growth 96h inconclusive
COc1ccc(C(=O)Nc2ccc3oc(-c4cccc(F)c4)nc3c2)cc1OC	HCV inh inconclusive, Pf growth 96h inconclusive (no result: Pf growth 48h)
Cc1ccccc1Nc1n[nH]c(C)c1[N+](=O)[O-]	Pf growth 96h 3.7µM
CCOC(=O)c1cc(-c2ccccc2)sc1NC(=O)CC(C)C	Pf growth 96h 7.38µM, Pf growth 48h inconclusive
CCCCNc1c(-c2cccc(SC3CCCCC3)c2)nc2ccc(Cl)cn12	Pf growth 96h inconclusive, Pf growth 48h 10.4µM (no result: CHX counter, Shiga inhibitor)
O=C(NNC(=O)c1ccc(-c2ccc([N+](=O)[O-])cc2)o1)c1ccncc1	none (no result: CHX counter, Shiga inhibitor)
O=C1CSC(c2cn(-c3ccccc3)nc2-c2cc3ccccc3oc2=O)N1Cc1ccccc1 (configuration not stated)	HCV inh 13µM (no result: Pf growth 48h)
O=C(C(=O)N1CCCCC1)c1cn(CC(=O)N2CCCCCC2)c2ccccc12	Pf growth 96h 12µM, Pf growth 48h inconclusive
CCOc1cc(C(C(=O)NCC2CCCO2)N(C(=O)Cn2nnc3ccccc32)c2ccccc2OC)ccc1O (configuration not stated)	Pf growth 48h inconclusive
Nc1ncnc2c1ncn2[C@@H]1O[C@H](C(=O)N(CCC2=CCCCC2)CC2CC2)[C@@H](O)[C@H]1O	none (no result: CHX counter, Shiga inhibitor, HCV inh, Pf growth 96h, Pf growth 48h)
CC1CCN(C(=O)COc2ccc(S(=O)(=O)N3CCCC3)cc2)CC1	none
Cc1ccnc(NC(=O)Nc2cccc(F)c2)c1	CHX counter 41, Shiga inhibitor 73, Pf growth 96h 7.4µM
O=C(N/N=C/c1cc(Br)c(O)c(Br)c1)c1cccnc1	none
Cc1ccc(/C=C2/C(=O)NC(=O)N(CC3CCCO3)C2=O)s1 (configuration not stated)	Shiga inhibitor 97
COc1ccc(N(C)S(=O)(=O)c2cccc(C(=O)NC3CCCC(C)C3C)c2)cc1 (configuration not stated)	HCV inh inconclusive, Pf growth 96h inconclusive, Pf growth 48h inconclusive (no result: CHX counter, Shiga inhibitor)
C[C@H](CO)N1C[C@H](C)[C@@H](CN(C)CC2CCCCC2)Oc2c(NC(=O)Cc3ccccc3)cccc2C1=O	HCV inh inconclusive (no result: CHX counter, Shiga inhibitor, Pf growth 96h, Pf growth 48h)
O=C1N=C2N(CCN3CCCCC3)c3ccccc3N2/C1=C\c1ccc([N+](=O)[O-])o1	none (no result: HCV inh, AMA1 RON2 block)
SC(COCc1ccccc1)CN1CCN(Cc2ccc3c(c2)OCO3)CC1 (configuration not stated)	Pf growth 96h 8.3µM, Pf growth 48h inconclusive, AMA1 RON2 block 25µM
COc1ccccc1S(=O)(=O)Nc1cc(C)nn1-c1ccc(C)cc1	Pf growth 96h inconclusive, Pf growth 48h 2.6µM
COc1ccc(CN(C(=O)c2oc3cc(C)ccc3c2C)C2CCS(=O)(=O)C2)cc1OC (configuration not stated)	Pf growth 48h inconclusive
COc1ccc([N+](=O)[O-])cc1NC(=O)Nc1cccc(Cl)c1	HCV inh inconclusive, Pf growth 48h 9.3µM
N/C(=N\OC(=O)CCC1CCCCC1)c1cccc([N+](=O)[O-])c1	none
O=C(COC(=O)c1c2c(nc3ccccc13)CCN(Cc1ccccc1)C2)Nc1c(F)cccc1F	HCV inh inconclusive, Pf growth 96h 10µM
CCCC[C@]12Cc3cc(C#N)ccc3C(O1)c1c(c3ccccc3oc1=O)O2	Pf growth 96h inconclusive (no result: HCV inh, AMA1 RON2 block)
OC(COCc1ccccc1)CN1CCN(Cc2ccc3c(c2)OCO3)CC1 (configuration not stated)	none
CCn1c(C)cc(/C=C2\NC(=O)N(Cc3ccc(Cl)cc3)C2=O)c1C	HCV inh 13µM, Pf growth 96h inconclusive, Pf growth 48h inconclusive
Cc1ccc(NC(=O)c2cccc(S(=O)(=O)N3CCN(c4ccccc4)CC3)c2)nc1	HCV inh 13µM, Pf growth 96h inconclusive, Pf growth 48h inconclusive (no result: CHX counter, Shiga inhibitor)
O=C(O)COc1ccccc1/C=N/NC(=O)CSc1nc2ccccc2s1	none
COCCCn1c(=S)[nH]c2sc3c(c2c1=O)CCCS3	CHX counter 39.9, Shiga inhibitor 90.8
CC(=O)C(=Cc1ccccc1)c1ccccc1	none (no result: CHX counter, Shiga inhibitor, HCV inh, Pf growth 96h, Pf growth 48h)
COc1ccc(/C=C/c2ccc3ccccc3[n+]2C)cc1OC	CHX counter 43.5, Shiga inhibitor 71.0, Pf growth 48h 1.17µM
Cc1nnc2ccc(-c3ccc(NC(=O)Cc4cccs4)cc3)nn12	Pf growth 96h 9.3µM
O=C(CSc1ccc(-c2ccccn2)nn1)N1CCCC1	CHX counter 25
CC(C)(C)S(=O)(=O)N1C[C@@H]2CC/C=C\C/C=C\2[C@H]1CCO	none (no result: CHX counter, Shiga inhibitor, Pf growth 96h, Pf growth 48h)
CC(C)(C)Cc1c(-c2cccc(Br)c2)nc2ccc(Br)cn12	none (no result: CHX counter, Shiga inhibitor, HCV inh, Pf growth 96h, Pf growth 48h)
Cc1ccc(CNc2oc(-c3ccco3)nc2C#N)cc1	HCV inh inconclusive
O=c1[nH]c2cc3c(cc2cc1CN(CCO)S(=O)(=O)c1ccccc1)OCCO3	HCV inh inconclusive
Cc1ccc(S(=O)(=O)N2CC3CCCN3c3ccc(C(F)(F)F)cc32)cc1 (configuration not stated)	HCV inh inconclusive, Pf growth 96h inconclusive, Pf growth 48h 10.4µM
COc1ccc(Cl)cc1C(=O)O/N=C(\N)c1ccccn1	CHX counter 41, Shiga inhibitor 60, HCV inh inconclusive, Pf growth 96h inconclusive
O=C(NNC1=Nc2ccccc2SC1)c1ccc(Cl)cc1	HCV inh inconclusive, Pf growth 96h inconclusive, Pf growth 48h inconclusive
Cc1ccc(S(=O)(=O)N2CCN(C)CC2)c(C)c1	Pf growth 96h 2.62µM
COCCN(CCOC)C(=O)c1sc2nc(-c3ccccc3)cn2c1C	none
O=C(NC(=S)N1CCN(Cc2ccc3c(c2)OCO3)CC1)c1ccc(Cl)cc1	CHX counter 15
